Assay outcomes as filed in PubChem.
Rows were chosen to be rich in hits. Some 7.8% of all compounds tested hit in one or more screens of this group.
Marburg entry inh: qHTS for inhibitors of binding or entry into cells for Marburg Virus; Potency, µM (titrated, usually from 37.8 µM), usual class: inhibitors; Marburg virus pseudotyped entry inhibition, cell reporter; 300,000 compounds, 1.8% hits; calls by dose curve; tested in HEK293 cells
HCMV antiviral: qHTS Assay for inhibitors of the human cytomegalovirus (HCMV); HFF cells, HCMV-luciferase reporter, 72 h; active compounds read low; activity change, negative = inhibition, % at 57.5 µM; 410,000 compounds, 4.5% hits; AID 1259415, 2018; in the data active means activity change below about -60%; inconclusive means no clear call, values can overlap the other calls; inactive means above about -39%
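Compounds were evaluated in HFFs infected with an HCMV luciferase reporter virus (MOI 1 PFU/cell). Luciferase in lysates collected 72 h post infection served as the replication measure.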
HCV inh: qHTS Assay for Inhibitors of Hepatitis C Virus (HCV); Huh7.5.1 HCVcc-Cre infection, luciferase reporter, 44 h; Potency, µM (doses to about 41.8 µM), most hits filed as inhibitors; 340,000 compounds, 3.4% hits; AID 651820, 2012; active means well fitted inhibition curve with a large enough effect; inconclusive means small, poorly fitted or top-dose-only effect, or another doubt; inactive means no such curve, though single readings can be large or run the other way
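A cell-based infection assay in which seeded cells (1,000 per well) receive test compound after 4 h, are inoculated with HCVcc-Cre at approximately 0.5 moi, and are incubated 44 h before luminescence detection.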
LASV entry inh: qHTS for Inhibitors of binding or entry into cells for Lassa Virus; Lassa virus pseudotype entry inhibition, cell reporter; Potency, µM (titrated, usually from 37.9 µM), actives largely listed as inhibitors; 300,000 compounds, 1.2% hits; calls by dose curve; tested in HEK293 cells; further: nearly all actives have a fitted effect of over 50% in size
Vaccinia mCherry: qHTS for Stage-Specific Inhibitors of Vaccinia Orthopoxvirus: mCherry Reporter Primary qHTS. Vaccinia virus mCherry reporter infection, fluorescence. AID 720579, 2013. 310,000 compounds, 0.63% hits. Potency, µM (top dose mostly 36.5 µM), hits mostly inhibitors; calls by dose curve; tested in A549 cells; further: nearly all actives have a fitted effect of over 35% in size
Vaccinia Venus: qHTS for Stage-Specific Inhibitors of Vaccinia Orthopoxvirus: Venus Reporter Primary qHTS. Vaccinia virus Venus reporter expression, fluorescence. Potency, µM (top dose mostly 36.5 µM), hits mostly inhibitors. 330,000 compounds, 0.46% hits; calls by dose curve; tested in A549 cells; further: nearly all actives have a fitted effect of over 30% in size
A number is an active result; ! = a repeat was not active; [ ] = remark or other dose.

Results for Cc1ccc(-c2cnco2)cc1 ?
HCMV antiviral: inactive; HCV inh: inactive

How did COC(=O)c1[nH]c2ccc(C)cc2c1NC(=O)CN1CCN(c2ccc(F)cc2)CC1 do in these assays?
Marburg entry inh: inconclusive; HCMV antiviral: -83; HCV inh: inconclusive; LASV entry inh: 13µM; Vaccinia mCherry: inconclusive; Vaccinia Venus: inactive

How did Cc1ccc(CC2C(=O)N(c3ccccc3)C(=O)C2C)cc1 (stereo not drawn) do in these assays?
Marburg entry inh: inactive; HCMV antiviral: inactive; HCV inh: inactive; LASV entry inh: inactive; Vaccinia mCherry: inactive; Vaccinia Venus: inactive

How did CCCCCn1c(-c2ccco2)nc2nc3ccccc3nc21 do in these assays?
Marburg entry inh: 11µM; HCMV antiviral: inactive; HCV inh: inactive; LASV entry inh: inactive; Vaccinia Venus: inactive

Results for Cc1cc(C)c[n+](CC(=O)c2cc3ccccc3oc2=O)c1 ?
Marburg entry inh: inactive; HCMV antiviral: -98; HCV inh: inactive; LASV entry inh: inactive; Vaccinia mCherry: inactive; Vaccinia Venus: inactive

How did COc1ccccc1N(C)S(=O)(=O)c1ccc(Cl)c(C(=O)N2CCC2)c1 do in these assays?
Marburg entry inh: inactive; HCMV antiviral: inactive; HCV inh: inactive; LASV entry inh: inactive; Vaccinia mCherry: inactive; Vaccinia Venus: inactive

What do the screens show for `CC(Nc1nc(-c2ccc(F)cc2)cs1)c1nc2cc(Cl)c(N3CCCCC3)cc2n1CCOCCO` (stereo not drawn)?
HCMV antiviral: inactive; HCV inh: inconclusive; Vaccinia mCherry: inconclusive; Vaccinia Venus: inconclusive

How did CCOc1ccc(CCNC(=O)c2ccc(OCc3c(C)noc3C)cc2)cc1OCC do in these assays?
Marburg entry inh: inconclusive; HCMV antiviral: -97.0; HCV inh: inconclusive; LASV entry inh: inconclusive; Vaccinia mCherry: inactive; Vaccinia Venus: inactive

How did S=C(NCc1ccc2c(c1)OCO2)Nc1ccc(-c2nc3ccccc3[nH]2)cc1 do in these assays?
Marburg entry inh: inconclusive; HCMV antiviral: -61.3; HCV inh: inconclusive; LASV entry inh: inactive; Vaccinia mCherry: inactive; Vaccinia Venus: inactive

Results for Cc1cc(C)c(O)c(CN(C)Cc2cc(Cl)cc(Cl)c2O)c1 ?
Marburg entry inh: 3.2µM; HCMV antiviral: inactive; HCV inh: inconclusive; LASV entry inh: inconclusive; Vaccinia mCherry: 2.8µM; Vaccinia Venus: inconclusive

Results for COC(=O)CC=C[C@@H](C)[C@@H](Cc1ccccc1Br)OC ?
Marburg entry inh: inactive; LASV entry inh: inactive

Results for CCOc1ccc2[nH]c(=O)c(CN(CCO)C3(c4nnnn4C4CCCCC4)CCCCC3)cc2c1 ?
Marburg entry inh: inconclusive; HCMV antiviral: -61; HCV inh: inactive; LASV entry inh: inactive; Vaccinia mCherry: inactive; Vaccinia Venus: inactive

How did CC(=O)c1c(C)[nH]c(C(=O)OCC(=O)Nc2ccc(C)cc2[N+](=O)[O-])c1C do in these assays?
Marburg entry inh: inconclusive; HCMV antiviral: inconclusive; HCV inh: 2.8µM; LASV entry inh: inactive

How did CCOc1cc(CNC(=O)c2ccc(NC(=O)c3nsc4ccccc34)cc2)ccc1OC do in these assays?
HCMV antiviral: inactive; LASV entry inh: inactive; Vaccinia mCherry: inactive[7.34 µM]; Vaccinia Venus: inactive[7.34 µM]

How did N#Cc1c(NC(=O)CCn2cnc3ccccc3c2=O)oc(-c2ccccc2)c1-c1ccccc1 do in these assays?
Marburg entry inh: inconclusive; HCMV antiviral: inactive; HCV inh: 10µM!; LASV entry inh: inconclusive; Vaccinia Venus: inconclusive

What do the screens show for `COc1ccc(/C=C/C(=O)c2ccc(C(=O)/C=C/c3ccc(OC)c(OC)c3)cc2)cc1OC`?
HCMV antiviral: -75.9; HCV inh: 4.47µM

Results for CCc1ccc(-n2c(C)nc3cc(C(=O)NCCc4ccccc4)ccc32)cc1 ?
HCMV antiviral: inactive; LASV entry inh: inconclusive; Vaccinia mCherry: inactive; Vaccinia Venus: inactive

How did O=C(Nc1ccc(-c2nc3ccccc3o2)cc1)c1cccnc1 do in these assays?
Marburg entry inh: inconclusive; HCMV antiviral: inactive; HCV inh: inconclusive; LASV entry inh: inactive; Vaccinia mCherry: inconclusive; Vaccinia Venus: inconclusive
